Laboratory results published in publication PMC4336329 (PLoS ONE, 2015).
The campaign covered roughly 310,000 compounds. About 14,000 (4.5%) showed an effect of 50% or more. The effect is printed as a negative number. The entries come from a sample that favours strong results as a whole.

target: human ether-à-go-go-related gene (hERG) potassium channel (human, UniProt Q12809); test: primary screen, population patch clamp on CHO cells stably expressing hERG; higher = less effect of the substance
Sequence (Q12809 whole entry, looked up): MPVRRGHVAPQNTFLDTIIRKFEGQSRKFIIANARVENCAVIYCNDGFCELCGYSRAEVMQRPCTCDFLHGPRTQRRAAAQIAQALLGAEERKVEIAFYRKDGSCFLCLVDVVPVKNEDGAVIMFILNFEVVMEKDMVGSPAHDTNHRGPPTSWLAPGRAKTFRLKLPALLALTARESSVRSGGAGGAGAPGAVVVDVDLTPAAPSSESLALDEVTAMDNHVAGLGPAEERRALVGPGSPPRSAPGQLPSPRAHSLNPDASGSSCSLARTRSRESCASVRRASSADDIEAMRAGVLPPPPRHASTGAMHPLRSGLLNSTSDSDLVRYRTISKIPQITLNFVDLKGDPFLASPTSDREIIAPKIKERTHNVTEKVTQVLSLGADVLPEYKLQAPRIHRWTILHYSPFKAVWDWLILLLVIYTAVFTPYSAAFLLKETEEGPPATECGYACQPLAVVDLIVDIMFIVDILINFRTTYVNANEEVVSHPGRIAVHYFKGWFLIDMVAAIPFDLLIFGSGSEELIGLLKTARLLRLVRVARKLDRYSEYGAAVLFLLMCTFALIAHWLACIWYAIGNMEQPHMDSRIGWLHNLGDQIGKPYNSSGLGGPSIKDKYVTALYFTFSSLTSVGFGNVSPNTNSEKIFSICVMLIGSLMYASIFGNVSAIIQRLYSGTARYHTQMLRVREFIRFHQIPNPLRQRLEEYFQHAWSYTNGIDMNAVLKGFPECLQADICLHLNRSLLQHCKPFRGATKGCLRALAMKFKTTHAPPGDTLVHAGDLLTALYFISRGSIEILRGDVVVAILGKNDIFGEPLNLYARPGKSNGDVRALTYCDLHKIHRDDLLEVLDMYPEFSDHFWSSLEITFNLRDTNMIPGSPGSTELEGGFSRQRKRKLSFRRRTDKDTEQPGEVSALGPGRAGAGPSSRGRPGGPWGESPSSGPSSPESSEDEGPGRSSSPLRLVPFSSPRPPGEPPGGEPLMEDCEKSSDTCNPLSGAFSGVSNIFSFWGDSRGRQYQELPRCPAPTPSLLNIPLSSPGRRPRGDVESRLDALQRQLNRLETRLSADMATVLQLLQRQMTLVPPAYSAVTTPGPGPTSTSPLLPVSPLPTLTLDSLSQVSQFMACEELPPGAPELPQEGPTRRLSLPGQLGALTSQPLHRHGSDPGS
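Further: peak tail current of the secondary pulse compared with the same well before compound.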

Row | SMILES | hERG current change (%, negative = inhibition) at 10uM
1 | CCS(=O)(=O)N1Cc2ccccc2CC1C(=O)Nc1cccc(C)c1 (centres unmarked) | -4.95%
2 | O=C(COc1ccccc1Br)NCCc1nc2ccccc2[nH]1 | -65.3%
3 | Nc1ncnc(Nc2cccc(C(F)(F)F)c2)n1 | -5.45%
4 | COc1ccc(CCNC(=O)c2ccc(-c3ccc([N+](=O)[O-])cc3Cl)o2)cc1 | 4.64%
5 | CCN1CC(CN(C)Cc2nc(-c3cccs3)no2)CC1=O (centres unmarked) | 3.65%
6 | COc1ccc(NC(=O)CSc2nnc(-c3cccs3)n2N)c(OC)c1 | 0.565%
7 | Cc1cc(C)n(CC(=O)N2CCCC(N3CCN(c4ccccc4C)CC3)C2)n1 (centres unmarked) | -14%
8 | CCCCn1c(NS(=O)(=O)c2ccccc2)c(C(=O)OCC)c2nc3ccccc3nc21 | -23.9%
9 | O=C(NCc1ccccc1)C1CCCN1S(=O)(=O)c1ccc(Cl)cc1 (centres unmarked) | -7.85%
10 | COC(=O)c1c(NC(=O)C(C)C)sc2c1CCN(Cc1ccccc1)C2.Cl | -38.4%
11 | Cc1ccc(CN2CCN(Cc3cnc(N(C)C)s3)CC2CCO)o1 (centres unmarked) | 6.05%
12 | CS(=O)(=O)Nn1cnc2ccccc2c1=O | 10.7%
13 | O=c1ccc2cc(S(=O)(=O)N3CCN(c4ccccc4)CC3)ccc2o1 | -0.646%
14 | COc1cc2c(cc1OC)CN(C(=O)c1sc(-c3cnccn3)nc1C)CC2 | 0.572%
15 | Cc1cc(O)c(C=O)c2c1C(=O)Oc1c(CO)c(O)c3c(c1O2)C(O)OC3=O (centres unmarked) | 0.355%
16 | O=C1CC(N2CCN(Cc3ccc(Cl)cc3)CC2)C(=O)N1CCc1ccccc1 (centres unmarked) | -37.4%
17 | CC(Oc1cccnc1[N+](=O)[O-])C(=O)Nc1ccc(Cl)cn1 (centres unmarked) | -16.6%
18 | COc1ccc(-n2c(SCC3CNC(=O)O3)nnc2-c2ccc(Cl)cc2)cc1 (centres unmarked) | -54.8%
19 | O=C(CCc1nnc(CCCCc2ccccc2)o1)NCCN1CCCCC1=O | 18.2%

Row | SMILES | hERG current change (%, negative = inhibition) at 10uM
20 | COc1ccc(Nc2c(C)cccc2C)cc1 | 17.7%
21 | CCOc1ccccc1C(=O)Nc1cc(C)ccc1NC(=O)c1ccco1 | -75.3%
22 | COc1ccc(S(=O)(=O)N[C@@H](Cc2ccccc2)C(=O)N2CC[C@@]3(O)CCCC[C@H]3C2)cc1 | -14.9%
23 | O=C(/C=C/c1ccc2ccccc2n1)N1CCN(c2ccccc2)CC1 | -52.1%
24 | C#Cc1ccc(CN2CCN(CCCc3ccccc3)C(CCO)C2)cc1 (centres unmarked) | -69.8%
25 | O=C(c1ccc(CS(=O)Cc2ccc(Cl)cc2)o1)N1CCN(c2ccccc2)CC1 (centres unmarked) | -51.8%
26 | O=C(Nc1ccc(C(=O)N2CCC(O)(c3ccc(Cl)c(C(F)(F)F)c3)CC2)cc1)c1ccc(Br)o1 | 8.21%
27 | Cc1ccc2nc(N(CCCN(C)C)C(=O)c3ccc(S(=O)(=O)N4CCCCCC4)cc3)sc2c1.Cl | -58%
28 | COCC1CCN(Cc2cn[nH]c2-c2cc(OC)c(OC)c(OC)c2)CC1 | -38.1%
29 | O=C(NCc1ccccc1)/C(=C/c1ccccc1)NC(=O)c1ccco1 | -24.6%
30 | CCn1nnc(-c2ccccc2NC(=O)c2ccc(-n3cnnn3)cc2)n1 | -21.9%
31 | O=C(C1CCCN(Cc2ccc3c(c2)OCO3)C1)N1CCCC1.O=C(O)C(=O)O (centres unmarked) | 9.26%
32 | CCCCNC(=S)N/N=C/c1ccccc1F | 2.81%
33 | COc1cccc(Nc2ncccc2C(=O)O)c1 | 9.1%
34 | CC(NC(=O)c1cccc(N(C)C)c1)c1ccc(-n2ccnc2)cc1 (centres unmarked) | -68.3%
35 | COc1cc(C(=O)OCC(=O)NCc2ccc(F)cc2)ccc1OCC(C)C | 21.1%
36 | Cc1cc(-n2cnnn2)cc(C)c1S(=O)(=O)NCCOc1ccccc1 | -38.5%
37 | Cc1ccc(NC(=O)COC(=O)C2CCN(c3ccc(C(F)(F)F)cn3)CC2)cc1 | -1.26%
38 | CCN(CC)S(=O)(=O)c1ccc(N2CCCC2)c(NC(=O)c2ccc(OC)cc2OC)c1 | -43%

Row | SMILES | hERG current change (%, negative = inhibition) at 10uM
39 | CCN1CCN(C(c2cccnc2)c2cc(Cl)c3cccnc3c2O)CC1 (centres unmarked) | -72.4%
40 | C=CCNCCOCCOc1ccc(Cl)cc1C(C)(C)C.O=C(O)C(=O)O | 11.2%
41 | COc1ccc(NC(C)=O)cc1NC(=O)CN1CCN(C2c3ccccc3-c3ccccc32)CC1 | 3.55%
42 | O=C(OCC(=O)N1CCCC1=O)C1CCN(S(=O)(=O)c2c(Cl)cccc2Cl)CC1 | -36.1%
43 | COc1ccc(-n2c(-c3ccccc3)nnc2-c2ccc(Cl)cc2)cc1 | 4.96%
44 | O=C(OC(c1ccccc1)c1nccc2ccccc12)c1cc([N+](=O)[O-])cc([N+](=O)[O-])c1 (centres unmarked) | 22.9%
45 | CC(C)(C)c1ccc(/C=C(\c2nc3ccccc3[nH]2)S(=O)(=O)c2ccccc2)cc1 | 0.84%
46 | CC(=O)Nc1sc2c(c1C#N)CCC(C)C2 (centres unmarked) | -3.48%
47 | Cc1cc(N2CCCC2=O)ccc1S(=O)(=O)Nc1c(C)nn(C)c1C | 12.3%
48 | CC1CC(C)CN(CCCNC(=O)Cn2cccc2C(=O)c2ccccc2)C1 (centres unmarked) | -63.1%
49 | Nc1nc(-c2ccc(Cl)cc2)nnc1-c1ccc(Br)cc1 | 41%
50 | Cc1nn(-c2ccccc2)c(C)c1C(=O)OCC(=O)N1CC(=O)Nc2ccccc21 | 1.89%
51 | Cc1ccc(C(=O)CCC(=O)OCC(=O)Nc2ccc3[nH]c(=O)[nH]c3c2)cc1 | 14%
52 | COc1ccc(C2SCC(=O)N2CC23CC4CC(CC(C4)C2)C3)cc1 (centres unmarked) | 3.15%
53 | Cc1c(C(=O)N2CC(C)OC(C)C2)sc2nc(-c3ccc(F)cc3)cn12 (centres unmarked) | -38.4%
54 | CCOc1cc(C(=S)N2CCOCC2)ccc1OS(=O)(=O)c1ccccc1[N+](=O)[O-] | 8.98%
55 | COCCNC(=O)C1CC(=O)N(c2ccc(F)c(Cl)c2)C1 (centres unmarked) | -2.89%
56 | CCC(C)[C@H](NC(=O)[C@@H]1Cc2ccccc2CN1)C(=O)NCc1ccc(OC)cc1 (some centres unmarked) | -32.7%
